About 7,900 targets were measured; listed, in parts, are those with a hit and a random draw of the rest. About 0.6% of all pairs of compound and target were hits.

UniProt Q8IWA0, sequence (Q8IWA0 whole entry, looked up): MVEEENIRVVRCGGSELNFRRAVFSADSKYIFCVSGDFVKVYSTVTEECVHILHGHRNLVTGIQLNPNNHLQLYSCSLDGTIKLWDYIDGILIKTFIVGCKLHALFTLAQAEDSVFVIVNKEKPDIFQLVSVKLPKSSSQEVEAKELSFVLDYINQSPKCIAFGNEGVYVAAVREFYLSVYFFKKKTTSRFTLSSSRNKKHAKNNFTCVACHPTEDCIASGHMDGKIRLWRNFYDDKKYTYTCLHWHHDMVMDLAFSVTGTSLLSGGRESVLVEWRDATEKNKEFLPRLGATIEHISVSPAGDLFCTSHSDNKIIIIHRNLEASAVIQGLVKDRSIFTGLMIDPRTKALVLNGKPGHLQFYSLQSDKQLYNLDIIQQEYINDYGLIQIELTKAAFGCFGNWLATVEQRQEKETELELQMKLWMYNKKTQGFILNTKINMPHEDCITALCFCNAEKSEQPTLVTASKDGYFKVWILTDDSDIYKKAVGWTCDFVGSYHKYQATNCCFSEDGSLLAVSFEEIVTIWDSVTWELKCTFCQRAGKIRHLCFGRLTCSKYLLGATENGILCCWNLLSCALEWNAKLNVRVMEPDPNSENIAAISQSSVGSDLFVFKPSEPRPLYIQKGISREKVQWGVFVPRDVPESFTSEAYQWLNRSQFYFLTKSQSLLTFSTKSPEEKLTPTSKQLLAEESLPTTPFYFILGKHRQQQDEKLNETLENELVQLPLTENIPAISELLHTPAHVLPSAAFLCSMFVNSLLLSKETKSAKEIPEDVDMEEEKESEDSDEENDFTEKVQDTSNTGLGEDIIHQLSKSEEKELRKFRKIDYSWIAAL
UniProt P51668, sequence (P51668 whole entry, looked up): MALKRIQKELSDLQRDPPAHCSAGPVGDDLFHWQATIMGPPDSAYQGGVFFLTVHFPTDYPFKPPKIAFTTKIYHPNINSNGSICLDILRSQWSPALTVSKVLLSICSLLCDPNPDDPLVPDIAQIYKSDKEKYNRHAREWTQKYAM
UniProt P18887, sequence (P18887 whole entry, looked up): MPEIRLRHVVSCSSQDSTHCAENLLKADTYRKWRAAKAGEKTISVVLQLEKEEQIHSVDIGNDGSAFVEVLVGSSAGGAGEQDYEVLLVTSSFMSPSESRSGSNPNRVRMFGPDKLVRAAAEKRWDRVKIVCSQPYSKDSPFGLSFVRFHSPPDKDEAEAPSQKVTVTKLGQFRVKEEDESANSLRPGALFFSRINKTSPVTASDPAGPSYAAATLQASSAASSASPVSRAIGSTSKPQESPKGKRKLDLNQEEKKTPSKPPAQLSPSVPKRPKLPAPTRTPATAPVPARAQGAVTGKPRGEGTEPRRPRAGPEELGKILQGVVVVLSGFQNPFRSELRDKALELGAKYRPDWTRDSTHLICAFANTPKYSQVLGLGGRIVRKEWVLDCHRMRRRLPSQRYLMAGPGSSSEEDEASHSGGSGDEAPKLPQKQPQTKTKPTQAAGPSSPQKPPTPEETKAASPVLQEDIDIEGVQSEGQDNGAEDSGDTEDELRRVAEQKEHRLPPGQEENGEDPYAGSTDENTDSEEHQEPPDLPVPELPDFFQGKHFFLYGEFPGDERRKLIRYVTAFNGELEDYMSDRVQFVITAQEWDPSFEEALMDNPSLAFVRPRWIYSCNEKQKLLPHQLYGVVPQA
UniProt Q9NVA4, sequence (Q9NVA4 whole entry, looked up): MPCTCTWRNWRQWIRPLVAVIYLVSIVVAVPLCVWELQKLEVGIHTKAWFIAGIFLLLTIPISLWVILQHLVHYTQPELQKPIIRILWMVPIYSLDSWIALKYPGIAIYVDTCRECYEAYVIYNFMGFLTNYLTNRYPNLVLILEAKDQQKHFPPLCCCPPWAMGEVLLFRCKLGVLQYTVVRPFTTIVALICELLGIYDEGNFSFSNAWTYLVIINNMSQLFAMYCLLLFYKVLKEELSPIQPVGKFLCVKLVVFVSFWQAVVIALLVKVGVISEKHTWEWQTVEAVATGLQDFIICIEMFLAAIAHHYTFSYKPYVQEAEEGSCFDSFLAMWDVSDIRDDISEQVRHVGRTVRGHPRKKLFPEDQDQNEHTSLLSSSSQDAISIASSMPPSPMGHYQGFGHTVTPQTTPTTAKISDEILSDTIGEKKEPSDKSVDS
UniProt Q9HCN3, sequence (Q9HCN3 whole entry, looked up): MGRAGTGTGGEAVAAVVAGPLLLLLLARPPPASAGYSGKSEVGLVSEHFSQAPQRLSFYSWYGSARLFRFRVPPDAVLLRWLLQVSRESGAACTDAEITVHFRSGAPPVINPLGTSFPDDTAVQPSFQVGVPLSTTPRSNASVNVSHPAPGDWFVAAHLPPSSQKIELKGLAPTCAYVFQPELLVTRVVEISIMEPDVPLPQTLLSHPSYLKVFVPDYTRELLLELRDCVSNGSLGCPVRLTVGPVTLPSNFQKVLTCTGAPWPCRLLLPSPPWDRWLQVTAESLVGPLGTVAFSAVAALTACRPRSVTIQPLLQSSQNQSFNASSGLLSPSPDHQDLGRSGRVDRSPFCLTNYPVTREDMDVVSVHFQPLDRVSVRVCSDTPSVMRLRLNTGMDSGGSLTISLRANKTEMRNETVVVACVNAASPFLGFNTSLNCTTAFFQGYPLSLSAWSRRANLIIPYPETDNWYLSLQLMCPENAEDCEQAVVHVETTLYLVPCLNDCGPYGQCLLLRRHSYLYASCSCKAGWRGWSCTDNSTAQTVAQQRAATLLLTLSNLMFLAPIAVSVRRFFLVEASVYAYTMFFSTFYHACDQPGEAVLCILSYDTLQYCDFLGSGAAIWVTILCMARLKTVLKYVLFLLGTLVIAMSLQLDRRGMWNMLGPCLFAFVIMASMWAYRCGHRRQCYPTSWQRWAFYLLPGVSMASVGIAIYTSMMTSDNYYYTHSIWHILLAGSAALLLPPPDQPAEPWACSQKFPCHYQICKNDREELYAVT
UniProt Q5U3C3, sequence (Q5U3C3 whole entry, looked up): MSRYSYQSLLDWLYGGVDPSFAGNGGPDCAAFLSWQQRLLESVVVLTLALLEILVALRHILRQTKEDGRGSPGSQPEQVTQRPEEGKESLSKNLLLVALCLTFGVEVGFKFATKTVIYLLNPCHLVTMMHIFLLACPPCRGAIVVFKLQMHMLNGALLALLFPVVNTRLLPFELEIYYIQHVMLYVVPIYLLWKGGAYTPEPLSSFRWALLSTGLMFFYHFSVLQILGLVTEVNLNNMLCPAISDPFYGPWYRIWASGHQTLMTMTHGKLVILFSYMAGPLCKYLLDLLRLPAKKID
UniProt Q86TN4, sequence (Q86TN4 whole entry, looked up): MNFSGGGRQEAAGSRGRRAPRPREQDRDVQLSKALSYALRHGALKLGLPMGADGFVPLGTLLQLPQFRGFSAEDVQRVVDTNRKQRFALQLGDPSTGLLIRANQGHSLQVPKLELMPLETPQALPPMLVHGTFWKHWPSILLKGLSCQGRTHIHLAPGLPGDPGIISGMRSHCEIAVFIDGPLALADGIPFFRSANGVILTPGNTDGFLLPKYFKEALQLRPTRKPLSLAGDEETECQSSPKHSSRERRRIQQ
UniProt Q9NUM4, sequence (Q9NUM4 whole entry, looked up): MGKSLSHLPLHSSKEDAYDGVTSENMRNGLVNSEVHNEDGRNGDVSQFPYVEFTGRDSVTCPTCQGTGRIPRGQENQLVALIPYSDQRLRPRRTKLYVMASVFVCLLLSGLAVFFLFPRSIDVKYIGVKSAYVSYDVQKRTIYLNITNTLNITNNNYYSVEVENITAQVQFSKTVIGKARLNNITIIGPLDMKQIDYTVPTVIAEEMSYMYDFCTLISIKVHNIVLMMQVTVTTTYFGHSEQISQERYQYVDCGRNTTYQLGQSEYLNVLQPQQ
UniProt Q629K1, sequence (Q629K1 whole entry, looked up): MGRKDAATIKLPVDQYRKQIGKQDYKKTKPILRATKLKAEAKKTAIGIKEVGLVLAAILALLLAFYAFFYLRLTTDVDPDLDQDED
UniProt Q5VZI3, sequence (Q5VZI3 whole entry, looked up): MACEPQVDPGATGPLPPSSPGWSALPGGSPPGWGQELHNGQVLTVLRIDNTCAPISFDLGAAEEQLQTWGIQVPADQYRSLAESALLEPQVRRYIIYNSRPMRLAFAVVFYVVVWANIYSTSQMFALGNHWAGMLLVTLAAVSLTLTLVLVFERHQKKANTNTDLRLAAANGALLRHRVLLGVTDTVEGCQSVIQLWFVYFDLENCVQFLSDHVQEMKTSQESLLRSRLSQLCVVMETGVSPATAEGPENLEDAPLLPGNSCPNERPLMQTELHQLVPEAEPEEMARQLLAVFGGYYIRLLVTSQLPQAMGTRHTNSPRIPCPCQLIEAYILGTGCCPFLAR
UniProt Q8NE00, sequence (Q8NE00 whole entry, looked up): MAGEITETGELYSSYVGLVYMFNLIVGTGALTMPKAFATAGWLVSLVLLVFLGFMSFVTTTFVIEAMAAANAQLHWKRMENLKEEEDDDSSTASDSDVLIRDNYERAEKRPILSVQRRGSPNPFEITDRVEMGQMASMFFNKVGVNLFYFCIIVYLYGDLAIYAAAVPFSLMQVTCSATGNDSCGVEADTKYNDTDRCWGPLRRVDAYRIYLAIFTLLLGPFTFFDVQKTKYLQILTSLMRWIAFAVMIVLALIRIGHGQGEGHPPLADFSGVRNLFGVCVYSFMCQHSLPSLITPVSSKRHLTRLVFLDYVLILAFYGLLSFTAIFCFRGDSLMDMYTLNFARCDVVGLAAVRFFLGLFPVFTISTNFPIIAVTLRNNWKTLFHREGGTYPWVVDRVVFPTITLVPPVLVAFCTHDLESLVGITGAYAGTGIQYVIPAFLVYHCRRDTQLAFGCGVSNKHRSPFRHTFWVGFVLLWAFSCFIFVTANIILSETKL
UniProt Q8N2K1, sequence (Q8N2K1 whole entry, looked up): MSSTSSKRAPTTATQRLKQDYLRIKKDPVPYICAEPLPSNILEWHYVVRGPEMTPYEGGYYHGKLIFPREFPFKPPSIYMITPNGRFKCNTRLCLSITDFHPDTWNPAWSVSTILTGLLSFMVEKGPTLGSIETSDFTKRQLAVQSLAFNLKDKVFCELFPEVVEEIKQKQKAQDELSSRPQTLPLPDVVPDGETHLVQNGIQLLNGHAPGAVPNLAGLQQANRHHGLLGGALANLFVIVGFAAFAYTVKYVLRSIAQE
UniProt P61960, sequence (P61960 whole entry, looked up): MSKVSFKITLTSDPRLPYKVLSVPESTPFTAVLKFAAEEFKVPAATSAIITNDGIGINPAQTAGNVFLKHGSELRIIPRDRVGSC

Compound in the first assay: CC1=C(C=C(C=C1)NC(=O)C2=CC(=CC=C2)C(C)(C)C#N)NC3=CC4=C(C=C3)N=CN(C4=O)C
Nature of the assay: log2 fold change, soluble protein after heating vs DMSO (PISA); higher = thermal stabilisation; K562 cells, 10 uM, 30 min; active = over 0.2 and 3.5 SD of the protein, either way, in both replicates (recomputed). In a few lines: (§1)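 Soluble protein was quantified by TMTpro 16plex LC-MS/MS after channel sums were equalised. It was obtained as the supernatant after 21,000xg for 90 min from pooled aliquots of K562 cells (2×10^6 cells/mL, 10 μM compound, 30 min) heated for 3 min across 48°C-58°C and extracted in PBS with 0.5% NP-40 at 4°C. Thermal stability values are relative to control samples and come from duplicates. They are given as log2 fold changes.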
As for WDR4 isoform 3 (UniProt P57081), the log2 fold change is -0.041 (inactive).

Take TMEM268 isoform 3 (UniProt Q5VZI3): the log2 fold change was 0.056 (inactive).

With TMEM164 (UniProt Q5U3C3), the log2 fold change is 0.288 (inactive).

Take USP48 (UniProt Q86UV5): the log2 fold change was -0.096 (inactive).

Regarding XRCC1 (UniProt P18887), the log2 fold change was 0.049 (inactive).

As to WARS1 (UniProt G3V3P2), the log2 fold change was -0.055 (inactive).

In the case of UBE2J2 isoform 3 (UniProt Q8N2K1), the log2 fold change is -0.085 (inactive).

As for VDAC1 (UniProt C9JI87), the log2 fold change was -0.03 (inactive).

For the target TMEM8A (UniProt Q9HCN3), the log2 fold change was 0.101 (inactive).

As for TRIM5 (UniProt Q9C035), the log2 fold change is -0.063 (inactive).

Consider XIAP (UniProt P98170), for which the log2 fold change was -0.047 (inactive).

For UFM1 isoform 2 (UniProt P61960), the log2 fold change was 0.004 (inactive).

With TRIM23 (UniProt P36406), the log2 fold change is -0.025 (inactive).

For WDR46, A0A0G2JJL1, the log2 fold change was -0.161 (inactive).

On to TXNRD1 isoform 7 (UniProt Q16881), for which the log2 fold change was -0.567 (inactive).

Turning to TRPT1 isoform 4 (UniProt Q86TN4), the log2 fold change is -1.08 (active).

Turning to TRIQK (UniProt Q629K1), the log2 fold change is -0.022 (inactive).

Consider WARS1 (UniProt G3V277), for which the log2 fold change was 0.02 (inactive).

On to TOM1L2 (UniProt Q6ZVM7), for which the log2 fold change was -0.038 (inactive).

Turning to TOM1 (UniProt O60784), the log2 fold change was 0.058 (inactive).

As for TMEM184C (UniProt Q9NVA4), the log2 fold change is -0.07 (inactive).

For the target WARS1 (UniProt G3V5U1), the log2 fold change was -0.795 (inactive).

For TUBA4A (UniProt C9JJQ8), the log2 fold change is -0.019 (inactive).

Take UBE2D1 (UniProt P51668): the log2 fold change is -0.08 (inactive).

On to TMEM219 (UniProt Q86XT9), for which the log2 fold change is 0.021 (inactive).

For TMEM106B (UniProt Q9NUM4), the log2 fold change was -0.029 (inactive).

Compound in another assay: CC1=C(C=C(C=C1)NC(=O)C2=CC(=CC=C2)N(C)C)NC(=O)C3=CC=C(C=C3)O
The assay is described as above. In a few lines:
as §1
Consider TTC26, for which the log2 fold change is 0.116 (inactive).

Turning to TMEM104 (UniProt Q8NE00), the log2 fold change was 0.058 (inactive).

On to TMEM268 isoform 3 (UniProt Q5VZI3), for which the log2 fold change is 0.024 (inactive).

As for XRCC1 (UniProt P18887), the log2 fold change is 0.063 (inactive).

Turning to VDAC1 (UniProt C9JI87), the log2 fold change is -0.003 (inactive).

TMEM8A (UniProt Q9HCN3): the log2 fold change is 0.017 (inactive).

Take TRIM5 (UniProt Q9C035): the log2 fold change is -0.197 (inactive).

TRIM23 (UniProt P36406): the log2 fold change is -0.008 (inactive).

As for VWA3B isoform 6 (UniProt Q502W6), the log2 fold change is 0.104 (inactive).

WDR75 (UniProt Q8IWA0): the log2 fold change is 0.007 (inactive).

Take TRPT1 isoform 4 (UniProt Q86TN4): the log2 fold change was 0.136 (inactive).

With TRIQK (UniProt Q629K1), the log2 fold change was -0.007 (inactive).

Consider XAB2 (UniProt Q9HCS7), for which the log2 fold change was -0.027 (inactive).

In the case of TMEM184C (UniProt Q9NVA4), the log2 fold change was 0.028 (inactive).

As to UBE2D1 (UniProt P51668), the log2 fold change is 0.029 (inactive).

Compound in another assay: CC1=CC=C(C=C1)SC2=C3C=C(SC3=CN=C2)C(=O)N
Described as above. Summed up: as §1
For TVP23C (UniProt Q96ET8), the log2 fold change is 0.024 (inactive).

For UBAP2L (UniProt F8W726), the log2 fold change is -0.093 (inactive).

Take TMEM104 (UniProt Q8NE00): the log2 fold change was -0.015 (inactive).

Take TMEM268 isoform 3 (UniProt Q5VZI3): the log2 fold change was -0.178 (inactive).

As to TMEM164 (UniProt Q5U3C3), the log2 fold change is 0.05 (inactive).

Regarding UTP20 (UniProt O75691), the log2 fold change is 0.037 (inactive).

As to UBE2J2 isoform 3 (UniProt Q8N2K1), the log2 fold change was 0.024 (inactive).

VDAC1 (UniProt C9JI87): the log2 fold change was -0.034 (inactive).

Turning to TMEM8A (UniProt Q9HCN3), the log2 fold change was -0.047 (inactive).

Turning to XIAP (UniProt P98170), the log2 fold change was -0.045 (inactive).

As for UFM1 isoform 2 (UniProt P61960), the log2 fold change was -0.01 (inactive).

In the case of VWA3B isoform 6 (UniProt Q502W6), the log2 fold change is 0.072 (inactive).

As for WDR46, A0A0G2JJL1, the log2 fold change is -0.229 (inactive).

In the case of TXNRD1 isoform 7 (UniProt Q16881), the log2 fold change is -0.037 (inactive).

For the target WDR75 (UniProt Q8IWA0), the log2 fold change was 0.043 (inactive).

For TUBA4A (UniProt C9JJQ8), the log2 fold change is 0.022 (inactive).

On to UBE2D1 (UniProt P51668), for which the log2 fold change was 0.021 (inactive).

In the case of TMEM219 (UniProt Q86XT9), the log2 fold change was 0.02 (inactive).

TMEM106B (UniProt Q9NUM4): the log2 fold change was 0.161 (inactive).

Compound in a further assay: CC1=NC(=CC=C1)C2=C(N=C(N2)C(C)(C)C)C3=CC4=NC=CN=C4C=C3
The assay is described as above. Summed up: as §1
Regarding TMEM104 (UniProt Q8NE00), the log2 fold change was -0.039 (inactive).

On to TMEM164 (UniProt Q5U3C3), for which the log2 fold change was -0.047 (inactive).

For the target XRCC1 (UniProt P18887), the log2 fold change is -0.222 (inactive).

With TRIM23 (UniProt P36406), the log2 fold change was 0.036 (inactive).

Turning to VWA3B isoform 6 (UniProt Q502W6), the log2 fold change is 0 (inactive).

WDR46, A0A0G2JJL1: the log2 fold change is -0.254 (inactive).

For the target WDR75 (UniProt Q8IWA0), the log2 fold change was -0.053 (inactive).

In the case of TRPT1 isoform 4 (UniProt Q86TN4), the log2 fold change is -0.008 (inactive).

For TRIQK (UniProt Q629K1), the log2 fold change is -0.173 (inactive).

As to WARS1 (UniProt G3V277), the log2 fold change was -0.043 (inactive).

Take XAB2 (UniProt Q9HCS7): the log2 fold change was -0.034 (inactive).

For TOM1L2 (UniProt Q6ZVM7), the log2 fold change is -0.132 (inactive).

With U2AF1L5 (UniProt P0DN76), the log2 fold change was -0.036 (inactive).

As to TOM1 (UniProt O60784), the log2 fold change is -0.022 (inactive).

For the target TMEM184C (UniProt Q9NVA4), the log2 fold change was 0.028 (inactive).

In the case of WARS1 (UniProt G3V5U1), the log2 fold change was -0.638 (inactive).

TUBA4A (UniProt C9JJQ8): the log2 fold change was 0.138 (inactive).

TMEM106B (UniProt Q9NUM4): the log2 fold change is 0.019 (inactive).
